Assay [1] in a line: APR_HepG2_P-H2AX_72hr: Apredica 72-hour HepG2 Assay for H2AX Phosphorylation (AID 2282916).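 Also: phospho-histone H2A.x immunostain intensity per cell marking DNA damage.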 Particulars: imaging, actives raise or lower the signal. An outline of the steps: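 Human hepatoma HepG2 cells are dosed across ten concentrations (0.39 to 200 uM, 0.5% v/v DMSO) and incubated 72 hr. Phospho-histone H2A.x is then detected by antibody staining alongside c-Jun and Hoechst, and quantified by automated fluorescence imaging.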

Assay [2] in a line: APR_HepG2_MitoMembPot_72hr: Apredica 72-hour HepG2 Assay for Mitochondrial Membrane Potential (AID 2282917). Particulars: imaging, actives raise or lower the signal. An outline of the steps: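 HepG2 cells exposed 72 h to compounds at 0.39–200 uM (0.5% v/v DMSO, duplicates); MitoTracker Red CMXRos 250 nM loaded 30 min before 3.7% formaldehyde fixation, imaged by HCS fluorescence. Bidirectional fit versus DMSO.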

The nature of assay [3]: APR_HepG2_MitoticArrest_72hr: Apredica 72-hour HepG2 Assay for Mitotic Arrest (AID 2282918). Particulars: high-content imaging, actives raise or lower the signal. In outline: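 HepG2 cells were exposed for 72 hr to compound at 0.39–200 uM (10 concentrations, duplicate) in 0.5% v/v DMSO, fixed in 3.7% formaldehyde, immunostained for phospho-histone H3 with Hoechst 33342 and imaged by high-content fluorescence; bidirectional fits versus DMSO.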

A short description of assay [4]: APR_HepG2_P-H2AX_24hr: Apredica 24-hour HepG2 Assay for H2AX Phosphorylation (AID 2282920). Particulars: high-content imaging, actives raise or lower the signal. An outline of the steps: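 HepG2 human liver cells were exposed for 24 hr to compounds at 0.39–200 uM in duplicate, with 0.5% v/v DMSO final. Fixed cells were immunostained for phospho-histone H2A.x plus Hoechst 33342, imaged by HCS fluorescence, and fitted bidirectionally against DMSO.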

Assay [5] is described as follows: APR_HepG2_StressKinase_72hr: Apredica 72-hour HepG2 Assay for Stress Kinase (AID 2282921). Particulars: HepG2 stress kinase (phospho-c-Jun) imaging, actives raise or lower the signal. An outline of the steps:
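After a 72 h compound treatment spanning 0.39 to 200 uM, formaldehyde-fixed cells are labelled for phosphorylated c-Jun and nuclei, imaged by automated fluorescence microscopy, and activity is fitted in both directions relative to DMSO controls.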

Assay [6] in a line: APR_HepG2_p53Act_72hr: Apredica 72-hour HepG2 Assay for p53 Activation (AID 2282923).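 Also: average cellular p53 protein immunofluorescence intensity in HepG2 cells.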 Particulars: high-content imaging, actives raise or lower the signal. In outline:
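Imaging-based endpoint: after 72 hr compound exposure (up to 200 uM, 0.5% DMSO), fixed and permeabilized monolayers were labelled with anti-p53 antibody and imaged; signal change in either direction was fitted relative to DMSO controls.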

The nature of assay [7]: APR_HepG2_MitoMass_72hr: Apredica 72-hour HepG2 Assay for Mitochondrial Mass (AID 2282924).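 Also: MitoTracker Red CMXRos stain intensity per cell imaged as mitochondrial mass.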 Particulars: high-content imaging, actives raise or lower the signal. In outline: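 Steps: treat HepG2 72 hr (0.39–200 uM, duplicate wells); load MitoTracker Red CMXRos, 250 nM, 30 min; fix with 3.7% formaldehyde, permeabilise with 0.5% Triton X-100; capture images, nuclei via Hoechst 33342; fit bidirectionally against DMSO.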

Assay [8] can be described thus: ATG_CRE_CIS: Attagene CIS-FACTORIAL HepG2 Assay for human cAMP Responsive Element (CRE) binding protein 3 (AID 2282926). Particulars: HepG2 CRE cis-reporter, Attagene multiplexed mRNA; actives raise or lower the signal. An outline of the steps:
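Capillary electrophoresis of 6-FAM-labelled, HpaI-digested PCR products quantified reporter transcripts. These came from HepG2 transiently transfected with cis-element reporters and exposed to test chemicals for 24 hours, with DMSO defining baseline activity.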

A short description of assay [9]: ATG_CMV_CIS: Attagene CIS-FACTORIAL HepG2 Assay for human CMV (Internal Marker) (AID 2282928).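 Also: endpoint acts as a background internal control marker rather than a target.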 Particulars: HepG2 CMV promoter reporter, transcription factor profiling; actives raise or lower the signal. An outline of the steps:
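Bidirectional fits against DMSO are applied to reporter mRNA, read by RT-PCR with capillary electrophoresis, from HepG2 cells exposed 24 h. The endpoint serves as an internal CMV background marker within the cis-factorial reporter panel.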

Assay [10] is described as follows: ATG_DR4_LXR_CIS: Attagene CIS-FACTORIAL HepG2 Assay for human Liver X Receptor (LXR), DR4 submotif (AID 2282929). Particulars: HepG2 Attagene DR4 cis-reporter, mRNA transcription; actives raise or lower the signal. An outline of the steps: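 After transient transfection with multiplexed cis-promoter reporter units, HepG2 cells received test chemicals for 24 h. Reporter mRNA induction, detected by fluorescence after RT-PCR and capillary electrophoresis, was scored relative to DMSO.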

Assay [11] addresses Aryl hydrocarbon receptor (Homo sapiens) (UniProt P35869). Kind of assay: ATG_Ahr_CIS: Attagene CIS-FACTORIAL HepG2 Assay for human Aryl Hydrocarbon Receptor (Ahr) (AID 2282930). Particulars: HepG2 AhR cis-factorial reporter transcription; actives raise or lower the signal. An outline of the steps:
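Values derive from bidirectional fitting against DMSO negative control. Underlying signal: cis-element reporter mRNA in transiently transfected HepG2, harvested 24 h post-dose and measured by RT-PCR plus capillary electrophoresis.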

The nature of assay [12]: ATG_AP_1_CIS: Attagene CIS-FACTORIAL HepG2 Assay for human Activator Protein 1 (AP-1) (AID 2282931). Particulars: HepG2 Attagene cis-factorial AP-1 reporter mRNA; actives raise or lower the signal. An outline of the steps:
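After 24 h incubation with test chemical, RNA from transfected HepG2 cells was reverse-transcribed, amplified, fluorescently labelled and digested before capillary electrophoresis. Reporters were driven by cis-regulatory promoters; activity fitted bidirectionally versus DMSO.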

Assay [13] can be described thus: ATG_AP_2_CIS: Attagene CIS-FACTORIAL HepG2 Assay for human Activator Protein 2 (AP-2) (AID 2282932). Particulars: HepG2 AP-2 cis-reporter, Attagene transcription factor profiling; actives raise or lower the signal. In outline:
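Cells (HepG2) transfected with promoter-driven reporter constructs, treated 24 h. Total RNA reverse-transcribed, reporter cDNA PCR-amplified, FAM-labelled by primer extension, digested, resolved by capillary electrophoresis. Activity fitted both directions versus DMSO.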

A short description of assay [14]: ATG_BRE_CIS: Attagene CIS-FACTORIAL HepG2 Assay for human Bone Morphogenetic Protein (BMP) Response Element (BRE) (AID 2282933). Particulars: HepG2 BMP response element reporter, Attagene transcription factor profiling; actives raise or lower the signal. In outline: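 HepG2 cells transiently transfected with CIS reporter units (endogenous TF activity, BMP response element), dosed 24 h. Reporter mRNA quantified by RT-PCR, fluorescent labelling and capillary electrophoresis; bidirectional fit vs DMSO baseline.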

Assay [15] concerns the target Retinoic acid receptor alpha (Homo sapiens) (UniProt P10276). Kind of assay: ATG_DR5_RAR_CIS: Attagene CIS-FACTORIAL HepG2 Assay for human Retinoic Acid Receptor Alpha (RARE), DR5 submotif (AID 2282934).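 As to AC50: reporter responds to endogenous RAR alpha beta and gamma in HepG2 not RARA alone.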 Particulars: HepG2 Attagene cis-factorial RARE DR5 reporter, mRNA; actives raise or lower the signal. An outline of the steps:
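Endpoint fitted in both directions relative to DMSO as negative control. It reflects DR5 cis-element reporter mRNA induction in transiently transfected HepG2 cells, measured 24 h after dosing through RT-PCR and fluorescent capillary electrophoresis.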

A short description of assay [16]: APR_HepG2_StressKinase_24hr: Apredica 24-hour HepG2 Assay for Stress Kinase (AID 2282922). Particulars: HepG2 stress kinase (phospho-c-Jun) imaging, actives raise or lower the signal. An outline of the steps: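 After 24 hr compound treatment (up to 200 uM, final DMSO 0.5% v/v), HepG2 cells are fixed and multiplex-labeled; phospho-c-Jun intensity is captured by high-content fluorescence imaging and analyzed relative to DMSO.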

Assay [17] can be described thus: APR_HepG2_MicrotubuleCSK_72hr: Apredica 72-hour HepG2 Assay for Microtubule CSK Stabilty (AID 2282919). Particulars: HepG2 microtubule cytoskeleton, high-content imaging, actives raise or lower the signal. In outline:
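Ten-point dosing (0.39–200 uM, 0.5% DMSO) of HepG2 for 72 hr, with taxol as the cytoskeletal positive control. The cells were formaldehyde-fixed and then stained with alpha-tubulin/Cy5 and Hoechst. Imaging at 20x used a −2 um Z offset for tubulin.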

In assay [18] the target is CCAAT/enhancer-binding protein beta (Homo sapiens) (UniProt P17676). Nature of the assay: ATG_C_EBP_CIS: Attagene CIS-FACTORIAL HepG2 Assay for human CCAAT/Enhancer Binding Protein (C/EBP) beta (AID 2282927). Particulars: HepG2 Attagene cis-factorial transcription factor reporter; actives raise or lower the signal. An outline of the steps: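 Following a 24 h incubation with test chemical, transfected HepG2 cells yielded RNA whose reporter transcripts were quantified by RT-PCR and fluorescent capillary electrophoresis, with DMSO serving as baseline for bidirectional fitting.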

Assay [19] in a line: APR_HepG2_NuclearSize_72hr: Apredica 72-hour HepG2 Assay for Nuclear Size (AID 2282925). Particulars: high-content imaging, actives raise or lower the signal. An outline of the steps: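 Compounds (0.39–200 uM, final DMSO 0.5%) were applied to HepG2 for 72 hr. Cells were then formaldehyde-fixed, permeabilized and labelled with Hoechst 33342. Nuclear diameter was quantified from six images per well.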

Active and inactive are the calls of the source. The calls were made as follows: active = hit-call score of the fitted dose curve at least 0.9, where 1 is the maximum; inactive = score below 0.9.

Retinoic acid receptor alpha (Homo sapiens), sequence (P10276 whole entry, looked up): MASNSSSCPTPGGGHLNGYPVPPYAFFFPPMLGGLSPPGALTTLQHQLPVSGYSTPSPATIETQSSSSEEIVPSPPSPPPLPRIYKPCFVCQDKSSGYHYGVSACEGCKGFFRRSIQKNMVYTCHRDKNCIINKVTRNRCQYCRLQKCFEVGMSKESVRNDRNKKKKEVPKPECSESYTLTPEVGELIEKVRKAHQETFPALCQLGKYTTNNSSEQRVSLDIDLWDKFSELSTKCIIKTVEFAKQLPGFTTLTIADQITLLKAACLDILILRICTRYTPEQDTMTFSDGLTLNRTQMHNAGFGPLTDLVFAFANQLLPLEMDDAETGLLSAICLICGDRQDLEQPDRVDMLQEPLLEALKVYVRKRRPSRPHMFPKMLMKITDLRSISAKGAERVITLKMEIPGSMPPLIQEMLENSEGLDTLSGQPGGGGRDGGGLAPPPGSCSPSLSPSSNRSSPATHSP
CCAAT/enhancer-binding protein beta (Homo sapiens), sequence (P17676 whole entry, looked up): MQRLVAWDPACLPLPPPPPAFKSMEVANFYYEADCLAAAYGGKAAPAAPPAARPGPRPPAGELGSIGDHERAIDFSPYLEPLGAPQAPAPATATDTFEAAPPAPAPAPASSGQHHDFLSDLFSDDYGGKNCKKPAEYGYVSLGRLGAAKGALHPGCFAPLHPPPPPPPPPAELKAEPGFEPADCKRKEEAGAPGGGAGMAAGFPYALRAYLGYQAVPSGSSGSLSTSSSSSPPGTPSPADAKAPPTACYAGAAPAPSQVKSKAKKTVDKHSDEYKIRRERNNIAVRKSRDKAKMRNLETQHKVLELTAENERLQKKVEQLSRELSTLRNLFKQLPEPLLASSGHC
Aryl hydrocarbon receptor (Homo sapiens), sequence (P35869 whole entry, looked up): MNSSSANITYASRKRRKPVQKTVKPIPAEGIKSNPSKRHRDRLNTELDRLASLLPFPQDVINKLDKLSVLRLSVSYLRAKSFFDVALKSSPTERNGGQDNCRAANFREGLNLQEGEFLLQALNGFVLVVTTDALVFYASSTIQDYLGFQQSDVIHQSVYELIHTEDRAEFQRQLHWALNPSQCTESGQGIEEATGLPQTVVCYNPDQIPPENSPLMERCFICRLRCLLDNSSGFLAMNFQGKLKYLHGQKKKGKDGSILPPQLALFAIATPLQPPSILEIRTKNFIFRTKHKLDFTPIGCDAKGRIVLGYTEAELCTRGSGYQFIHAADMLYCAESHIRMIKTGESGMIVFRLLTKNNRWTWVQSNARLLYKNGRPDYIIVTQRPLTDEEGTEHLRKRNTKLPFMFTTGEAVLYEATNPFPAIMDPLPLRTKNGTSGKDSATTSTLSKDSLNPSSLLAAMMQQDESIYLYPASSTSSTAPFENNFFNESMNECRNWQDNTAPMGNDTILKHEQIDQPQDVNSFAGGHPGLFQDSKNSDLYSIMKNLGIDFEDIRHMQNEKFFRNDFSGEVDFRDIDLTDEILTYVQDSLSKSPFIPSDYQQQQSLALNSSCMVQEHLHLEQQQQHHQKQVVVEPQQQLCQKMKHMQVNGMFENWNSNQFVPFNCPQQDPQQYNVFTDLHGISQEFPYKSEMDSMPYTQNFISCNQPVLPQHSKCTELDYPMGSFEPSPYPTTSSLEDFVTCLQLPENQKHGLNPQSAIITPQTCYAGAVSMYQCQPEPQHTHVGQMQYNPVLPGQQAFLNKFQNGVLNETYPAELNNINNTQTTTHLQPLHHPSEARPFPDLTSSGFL

As to `COP(=S)(OC)Oc1ccc([N+](=O)[O-])cc1`, the molecule was classed as inactive in [1], in assay [2], in [3], in assay [4], in assay [5] and in assay [6]. The molecule was classed as inactive in assay [7], in assay [8], in assay [9], in assay [10], in assay [11] and in assay [12]. In addition, the molecule was called inactive in assay [13], in assay [14] and in assay [15].

On to `CCOCN(C(=O)CCl)c1c(C)cccc1CC`, for which the call in assay [1], in assay [2], in assay [5], in assay [16], in assay [6] and in assay [7] was inactive. Also, the call in assay [8], in assay [9], in [10], in assay [11], in assay [12] and in assay [13] was inactive. Also, the molecule was classed as inactive in assay [14] and in assay [15]. In addition, the values for the half-maximal activity concentration (AC50) in [3] and in assay [4] were 93 µM (active) and 30.9 µM (active), respectively.

In the case of `CCC(C)Nc1c([N+](=O)[O-])cc(C(C)(C)C)cc1[N+](=O)[O-]` (configuration not stated), the molecule was called inactive in assay [1], in assay [2], in assay [3], in [4], in [5] and in assay [7]. For the same molecule, the molecule was classed as inactive in [11], in assay [13] and in [14]. Further, the AC50 in [17] is 57.8 µM (active); in [8], 7.44 µM (active); in assay [9] it was 24.1 µM (active); in [10], 36.4 µM (active); in assay [12], 43.3 µM (active); in assay [15] it was 6.5 µM (active).

Regarding `COC(=O)c1ccccc1S(=O)(=O)NC(=O)N(C)c1nc(C)nc(OC)n1`, the outcome in assay [1], in assay [2], in assay [3], in assay [4], in assay [5] and in assay [16] was inactive. In addition, the outcome in assay [6], in assay [7], in assay [8], in assay [18], in assay [9] and in [10] was inactive. In addition, the result in [11], in assay [12], in [13], in assay [14] and in assay [15] was inactive.

On to `O=[N+]([O-])/N=C1\NCCN1Cc1ccc(Cl)nc1`, for which the call in [1], in assay [2], in [3], in assay [17], in assay [4] and in [5] was inactive. The call in assay [7], in [19], in assay [8], in assay [18], in [9] and in assay [10] was inactive. Moreover, the call in assay [12], in [13], in assay [14] and in assay [15] was inactive.

As for `O=C(O)CCCOc1ccc(Cl)cc1Cl`, the outcome in assay [1], in assay [2], in assay [3], in [4], in assay [5] and in [6] was inactive. Besides, the molecule was called inactive in assay [7], in assay [19], in [8], in [9], in [10] and in assay [11]. The molecule was classed as inactive in [12], in [13], in [14] and in assay [15].

For the molecule `CCc1ccc(C(=O)NN(C(=O)c2cc(C)cc(C)c2)C(C)(C)C)cc1`, the result in assay [1], in assay [2], in assay [3], in assay [4], in assay [5] and in assay [6] was inactive. In addition, the result in assay [7], in [19], in [8], in assay [18], in assay [9] and in assay [11] was inactive. The outcome in assay [12], in assay [13], in assay [14] and in assay [15] was inactive. Further, in assay [10], the concentration at half-maximal activity (AC50) is 50 µM (active).

By AC50 is commonly meant the midpoint of the concentration-response curve, whichever way the signal moves.

These data come from PubChem BioAssay (EPA / NIEHS).
